Most compounds without a hit are left out; they make up all but 19% or so of the library.
TDP1 cell noCPT – qHTS for Inhibitors of human tyrosyl-DNA phosphodiesterase 1 (TDP1): qHTS in cells in absence of CPT. DT40 Tdp1-/- hTDP1 cells, no CPT, ATP luminescence, 48 h. Potency, µM (top dose mostly 46.2 µM), for inactives: at the top dose activity change, negative = growth inhibition, hits mostly inhibitors. hit rate 15% among 420,000; also: potency is read from the fitted curve at half-maximal effect; % is scaled to controls: 0 for no effect and ±100 for the full control effect; nearly all actives have a fitted effect of over 55% in size
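A cellular qHTS used chicken DT40 cells lacking endogenous Tdp1 but carrying stably transfected human TDP1. Compounds were applied without camptothecin, and cell growth kinetics were judged by ATP-dependent luminescence after ≥48 hr.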
DT40 TDP1 CPT – qHTS for Inhibitors of human tyrosyl-DNA phosphodiesterase 1 (TDP1): qHTS in cells in presence of CPT; chicken DT40 Tdp1-/-;hTDP1 cells + 20 nM CPT, ATP luminescence, 48 h; Potency, µM (highest dose often 46.2 µM), inactives show top-dose activity change, negative = growth inhibition, most hits filed as inhibitors; hit rate 12% among 420,000; also: potency is read from the fitted curve at half-maximal effect; % is scaled to controls: 0 for no effect and ±100 for the full control effect; nearly all actives have a fitted effect of over 55% in size
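Chicken DT40 Tdp1-/- cells stably complemented with human TDP1 were seeded at 400 cells/well in medium containing 20 nM camptothecin, exposed to pin-transferred compounds, and grown at 37 °C for at least 48 hr. Viability was read as ATP luminescence.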
IL-1B inflam inh – qHTS for Inhibitors of Inflammasome Signaling: IL-1-beta AlphaLISA Primary Screen. activity change, % at 57.5 µM. hit rate 4.7% among 360,000. THP-1 LPS/ATP IL-1B secretion, AlphaLISA, 16 h; active compounds read low; in the data active = activity change below about -50%; inconclusive = mostly about -30% to -49%; also: % is scaled to controls: 0 for no effect and ±100 for the full control effect
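THP-1 cells pretreated 1 hr with compounds (up to 57.5 uM final), then stimulated with LPS (250 ng/mL final) plus ATP (1.25 mM final); secreted IL-1B measured by AlphaLISA after 16 hr, decreased signal indicating inhibition.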
SW480 rerep – A quantitative high throughput screen for small molecules that induce DNA re-replication in SW480 colon adenocarcinoma cells; Potency, µM (top dose mostly 46.1 µM), inactives show top-dose re-replication activation, actives largely listed as activators; SW480 DNA re-replication, Hoechst DNA content imaging, 48 h; AID 624297, 2012; hit rate 1.8% among 340,000; also: potency is read from the fitted curve at half-maximal effect; % of control where 0% means no effect; nearly all actives have a fitted effect of over 55% in size
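DNA re-replication was detected as more nuclei of elevated Hoechst intensity after 48 hr exposure to compound (23 nL pinned per well of 250 cells).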
BCR signal inh – qHTS Assay to Find Inhibitors of Chronic Active B-Cell Receptor Signaling | ABC-DLBCL IkBa-CBG/CBR reporter, luminescence ratio, 4 h | Potency, µM (highest dose often 46.1 µM), for the others: at the highest dose activity change, negative = inhibition, usual class: inhibitors | hit rate 0.05% among 340,000 | AID 493014, 2011; active = well fitted inhibition curve with a large enough effect in the signal ratio, with a control signal flat, not every such curve was filed as active; inconclusive = small, poorly fitted or top-dose-only effect, or effect the other way, or a change in a side signal; the % refers to the signal ratio;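 also: potency is read from the fitted curve at half-maximal effect; plate controls were basal doxycycline-induced cells for no effect and cells given 10 µM MG132 for full effect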
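Compounds up to 46 uM were incubated four hours with TMD8 cells whose green CBG68 luciferase is fused to IkappaBalpha; red CBR luminescence normalised the signal, and concentration-effect curves were fitted to fusion, red and ratio data.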
MCF10A rereplic – A quantitative high throughput screen for small molecules that induce DNA re-replication in MCF 10a normal breast cells; AID 624296, 2012; Potency, µM (series often up to 46.1 µM), inactives show top-dose activity, positive = re-replication, usual class: activators; MCF 10A DNA re-replication, Hoechst nuclear intensity, 48 h; hit rate 2.9% among 350,000; also: potency is read from the fitted curve at half-maximal effect; % of control where 0% means no effect; nearly all actives have a fitted effect of over 50% in size
Starred values were filed as active, the others as inactive; ? = inconclusive; · = no result shown; [ ] = another dose, or the depositor's remark. Unless noted, calls follow the shape of the dose curve; as a rule, active = well fitted curve in the direction sought with a large enough effect; inconclusive = small, poorly fitted or top-dose-only effect, or another doubt; inactive = no such curve, though single readings can be large; an effect the other way counts as inactive or inconclusive.

SMILES | TDP1 cell noCPT | DT40 TDP1 CPT | IL-1B inflam inh | SW480 rerep | BCR signal inh | MCF10A rereplic
Cc1cccc(C(=O)N2CCCC(N3CCN(c4ccc(F)cc4)CC3)C2)n1 (configuration not stated) | -21% | -28% | 58 | -13% | 0% | 2%
CCCS(=O)(=O)NC(=O)C1(C)CCCN(C(=O)c2cc(OC)c(OC)c(OC)c2)C1 (configuration not stated) | -17% | 4% | 0 | · | · | ·
Cc1ccc(F)c(S(=O)(=O)NC(=O)C2(C)CCN2C(=O)C2(c3ccc(Cl)cc3)CCC2)c1 (configuration not stated) | ? | 16µM* | 0 | · | · | ·
CCc1ccc(Nc2nc(C)cc(C)c2C(N)=O)cc1 | 6.5µM* | ? | 10 | -9%[9.22 µM] | 7% | -1%
Cc1sc2cc3c(c(C(=O)c4ccccc4)[n+]2c1C)-c1cccc2cccc-3c12 | 1.3µM* | 1µM* | -97* | ? | ? | 12µM*
Cn1c(=O)[nH]c(=O)c2c1nc1n2CC(O)CN1c1ccccc1 (configuration not stated) | 8% | 13% | 24 | 0% | 0% | -2%
N[C@@H](CC(=O)O)C(=O)O | -9% | -13% | · | · | · | ·
COc1cccc(Cn2c(NCC(C)C)nc3c2c(=O)n(C)c(=O)n3C)c1 | 23µM* | 29µM* | 21 | -6% | ? | ?
CC[C@]12c3[nH]c4ccc(OC)cc4c3CCN1C(=O)C(CC(=O)NCc1ccc(OC)c(OC)c1)C[C@@H]2C(=O)N1CCN(C(=O)C2CC2)CC1 (some centres not stated) | -15% | -22% | -5 | -1% | 4% | -33%
Cc1ccc(-n2nc(-c3ccccc3)cc2Nc2ccccc2N)cc1 | -16% | -9% | -22 | -3% | -9% | 4%
CC(=O)/C(N=Nc1cc2c(cc1[N+](=O)[O-])OCCO2)=C(\C)O | 26µM* | ? | 29 | 7% | -6% | 9%
CC1CC(C)CN(c2ccc([N+](=O)[O-])nc2)C1 (configuration not stated) | -6% | 8% | -9 | -30% | 5% | ?
CN1CCN(C(=O)c2ccc3c(=O)n(Cc4ccc5c(c4)OCO5)c(=S)[nH]c3c2)CC1 | 13µM* | 22µM* | · | · | · | ·
O=C(Nc1ccc(Cl)c(Cl)c1)Nc1nnc(CSc2ccccc2)s1 | 5.2µM* | 2.6µM* | ? | ? | 5% | ?
Cc1ccccc1Nc1c(-c2cccnc2)nc2ccc(Cl)cn12 | ? | 12µM* | · | · | · | ·
COCOCCn1cc(CN2CCS(=O)(=O)N(Cc3ccc(-c4ccc(C)cc4)cc3)C(C)C2=O)nn1 (configuration not stated) | 15µM* | ? | 32 | · | · | ·
CCCCCN(C(=O)CCC(=O)OCCOc1cccc(C)c1)c1c(N)n(CCCC)c(=O)[nH]c1=O | 21µM* | ? | -4 | 12% | -2% | 4%
C=CCn1c(SCC(=O)N2CCc3ccccc3C2)nc2sc(C)c(C)c2c1=O | ? | 18µM* | -6 | ? | 2% | ?
O=C(NC1CCCCC1)C(c1cccnc1)N(C(=O)CCl)c1ccc(F)cc1 (configuration not stated) | 0.58µM* | 0.52µM* | -103* | 2.1µM* | ? | 18µM*
Cc1cccc(-n2ncc3c(NCc4ccccn4)ncnc32)c1 | ? | ? | ? | -1% | ? | 7%
Cc1cc(O)cc(O)c1/C=N/NC(=O)c1ccc2c(c1)OCCO2 | 6.5µM* | 5.8µM* | 117 | · | · | ·
O=C(c1ccc(Cn2c(=O)[nH]c3ccccc3c2=O)cc1)N1CCN(c2ccccc2)CC1 | 15µM* | 18µM* | -10 | 4% | -1% | -3%
Cc1ccc2nc(-c3ccc(NS(C)(=O)=O)cc3)cc(-c3ccccc3)c2c1 | -16% | -18% | -16 | 29% | -15% | ?
COc1ccc(Cn2c(SCc3ccc(C(=O)NCc4cccs4)cc3)nc3cccnc32)cc1 | -79% | ? | · | · | · | ·
Cc1ccccc1CN1CCN(C(=O)[C@H]2O[C@@H](n3cnc4c(N)ncnc43)[C@H](O)[C@@H]2O)CC1 | ? | ? | -24 | · | · | ·
SMILES | TDP1 cell noCPT | DT40 TDP1 CPT | IL-1B inflam inh | SW480 rerep | BCR signal inh | MCF10A rereplic
COc1cccc(Nc2nc(-c3ccccc3)c3cc(C)ccc3n2)c1 | ? | 7.3µM* | · | · | · | ·
O=C(NCCCN1CCCC1=O)c1cc(S(=O)(=O)N2CCOCC2)c(Cl)cc1Cl | -15% | 12% | 5 | 4.6µM* | 2% | -1%
O=C(COc1ccccc1)Nc1nc2cc3c(cc2s1)OCO3 | -2% | ? | -6 | 6% | · | ?
Cc1ccc(CN2CC(C(=O)N3CCN(c4ccccc4Cl)CC3)CC2=O)cc1 (configuration not stated) | ? | ? | -58* | -12% | 2% | 10%
CCN(C(=O)COC(=O)CCOc1ccc(C(C)(C)C)cc1)c1c(N)n(Cc2ccccc2)c(=O)[nH]c1=O | 3.7µM* | 12µM* | -16 | 0% | · | 23µM*
COC(C(=O)Nc1ccnn1C1CCN(Cc2ccc(Cl)s2)CC1)c1ccccc1 (configuration not stated) | ? | ? | -12 | ? | -1% | 6%
Cc1ccc(N2CCN(C(=O)C(=O)c3cccc(Br)c3)CC2)cc1 | ? | ? | -9 | · | · | ·
O=C(CN1C(=O)C2(SCC(=O)N2c2ccccc2)c2ccccc21)Nc1ccccc1C(F)(F)F (configuration not stated) | ? | 23µM* | · | · | · | ·
CCOC(=O)C1=C(N)Oc2ccc3ccccc3c2C1c1cccc(O)c1 (configuration not stated) | ? | -23% | -13 | -3% | ? | ?
CN1C(=O)/C(=C/c2ccccc2Cl)Sc2ccc(C(=O)N3CCCC3)cc21 | 26µM* | ? | -11 | -8% | ? | 18µM*
CN1OC[C@@H]2CN(Cc3ccccc3)[C@H](c3ccc(-n4ccnc4)cc3)C[C@@H]21 | -9% | -16% | -14 | · | · | ·
COc1cc(NC(=O)c2cccs2)c(C(=O)OCC(=O)NC(=O)NCc2ccccc2)cc1OC | ? | ? | -15 | 23% | ? | 15µM*
CC[n+]1c(/C=C/N(C)c2ccccc2)n(-c2ccccc2)c2ccc(-c3nc4ccccc4s3)cc21 | 0.73µM* | 0.82µM* | -102* | 16µM* | ? | ?
